Screening data from PubChem BioAssay.
HTT-AS promoter – activates huntingtin-antisense promoter activity. HEK293 HTT-AS promoter firefly luciferase reporter, 24 h; response scale: percent change from vehicle, -100% = no light. Potency, µM (titrated, usually from 57.5 µM), without a hit: at the top dose activity change, positive = activation, usual class: activators. hit rate 0.24% among 48,000. AID 1508624; further: potency means the concentration at half of the fitted maximal effect; nearly all actives have a fitted effect of over 55% in size
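Firefly luciferase signal from promoter-reporter HEK293 cells was scaled between vehicle (0%) and zero RLU (-100%). Compounds were tested at final concentrations of up to 57.5 uM over 24 h at 37 degrees C. PTC124 at 50 uM final served as control inhibitor.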
HTT prom inh – HTT promoter inhibition. HEK293 HTT promoter firefly luciferase reporter, 24 h. Potency, µM (doses to about 57.5 µM), inactives show top-dose activity change, negative = inhibition, most hits filed as inhibitors. hit rate 0.93% among 48,000; further: potency means the concentration at half of the fitted maximal effect; nearly all actives have a fitted effect of over 50% in size
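Firefly luciferase readout (Dual-Glo, 10 min RT) after 24 h, 37 °C compound exposure (final up to 57.5 uM) of HEK293 reporter cells cultured 24 h beforehand; PTC124 at 50 uM final as control inhibitor; activity scaled vehicle 0%, zero RLU -100%.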
TSG101-PTAP inh – blocks PTAP binding to human TSG101, validation; Q99816; Fluorescence polarization, FITC-PTAP peptide/Tsg101, 20 min; Potency, µM (doses to about 115 µM), usual class: inhibitors; 44,000 tested, under 10 active; AID 1347069; further: potency means the concentration at half of the fitted maximal effect; 0% is about no effect
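Fluorescence polarization binding of Tsg101 binding domain (10 uM final) to FITC-labeled PTAP-motif peptide (50 nM final) in HEPES pH 7.5/NaCl/Tween 20/EDTA/TCEP buffer; 20 min at r.t. Actives by curve class, <25 µM, efficacy <60% inhibition.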
GALK inhibitor – inhibitors of human galactokinase (GALK); P51570; Potency, µM (highest dose often 57.5 µM), inactives show top-dose activity, negative = inhibition, most hits filed as inhibitors; recombinant GALK, Kinase-Glo ATP luminescence, 1 h; 44,000 tested, under 10 active;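 further: plate controls were full GALK reaction for no effect and reaction lacking GALK for full effect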
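Luminescent ATP-depletion readout (Kinase-Glo Plus, 10 min) after 1 h RT reaction of 5 nM GALK, 35 uM ATP, 100 uM galactose, pH 8.0 HEPES buffer. Decreased kinase activity scored as inhibition.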
NTMT1 inh – NTMT1 methyltransferase inhibition. Q9BV86. NTMT1 MTase-Glo SAH luminescence, purified enzyme. Potency, µM (top dose mostly 114 µM), inactives show at the highest dose activity change, negative = inhibition, usual class: inhibitors. hit rate 2.5% among 59,000;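 further: potency means the concentration at half of the fitted maximal effect; plate controls were DMSO vehicle for no effect and no enzyme for full effect; nearly all actives have a fitted effect of over 65% in size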
Target sequence (Q9BV86 whole entry, looked up): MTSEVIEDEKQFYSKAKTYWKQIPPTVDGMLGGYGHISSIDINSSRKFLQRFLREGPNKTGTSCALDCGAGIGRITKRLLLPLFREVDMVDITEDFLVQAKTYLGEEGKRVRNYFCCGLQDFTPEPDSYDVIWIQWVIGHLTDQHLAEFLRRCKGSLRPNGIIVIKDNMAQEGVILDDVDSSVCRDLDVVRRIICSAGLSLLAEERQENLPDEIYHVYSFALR
B2AR arrestin ag – ADRB2 beta-arrestin recruitment; P07550; HTLA Tango cells, beta-arrestin recruitment, luciferase luminescence, 18 h; 44,000 tested, under 10 active; AID 1347077; Potency, µM (highest dose often 46.1 µM), hits mostly activators;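 further: potency means the concentration at half of the fitted maximal effect; 0% = DMSO and full agonism = EC100 isoproterenol or metaproterenol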
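Ligand-induced beta-arrestin recruitment to recombinant beta2-AR is measured via a tTA-driven luciferase reporter in Tango cells after 18 hr compound exposure at 37 degrees C. Concentrations span up to 46 microM.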
DYRK1A KinaseGlo – blocks recombinant human DYRK1A kinase activity; shares compounds with NTMT1 inh; recombinant DYRK1A, Kinase-Glo ATP depletion luminescence; Potency, µM (titrated, usually from 76.9 µM), inactives show at the top dose activity change, negative = inhibition, actives largely listed as inhibitors; hit rate 80% among 100
NNMT counter – counter-screen for NTMT1 inhibitors: human NNMT inhibition; AID 1645878; NNMT MTase-Glo luminescence, SAH detection; hit rate 10% among 120; Potency, µM (titrated, usually from 57.1 µM), inactives show at the highest dose activity, negative = inhibition, actives largely listed as inhibitors; shares compounds with NTMT1 inh
Starred values were filed as active, the others as inactive; i = inactive; ? = inconclusive; . = no result given; [ ] = another dose, or the depositor's remark. The entries come from a sample that favours hits as a whole. The call rests on the fitted dose curve; in most records, active means well fitted curve in the direction sought with a large enough effect; inconclusive means small, poorly fitted or top-dose-only effect, or another doubt; inactive means no such curve, though single readings can be large; an effect the other way counts as inactive or inconclusive.

SMILES	HTT-AS promoter	HTT prom inh	TSG101-PTAP inh	GALK inhibitor	NTMT1 inh	B2AR arrestin ag	others
O=C(Cc1ccc(Cl)c(Cl)c1)Nc1ccc([S+](=O)([O-])Nc2ccc3[nH]ccc3c2)cc1	.	.	.	.	7%	.
COc1ccc(Nc2ncnc3c2cnn3-c2cc(Cl)ccc2C)cc1OC	0%	-30%	i	5%	?	i
CC(=O)Nn1c(C)nc2sc3c(c2c1=O)CCNC3	.	.	.	.	7%[57.5 µM]	.
Cc1nc(CNc2ncnc3ccc(-c4ccoc4)cc23)cs1	.	.	.	.	?	.	DYRK1A KinaseGlo=3.7µM*
Cc1ccc(S(=O)(=O)Nc2ccc(C(=O)Nc3nc(-c4ccccc4)cs3)cc2Cl)cc1	.	.	.	.	-1%	.
